Assay results from PubChem BioAssay (Tox21).
Results filed as inconclusive are left out. The source made the active and inactive calls. Calls follow the shape of the dose curve; as a rule, active = well fitted inhibition curve with a large enough effect in the signal ratio in the repeat runs (not every such curve was filed as active); inconclusive = weak or mixed curves, or effect the other way; inactive = no such curve, though single readings can be large or run the other way; the % refers to the signal ratio. Where a SMILES comes first, the peptide text is derived from it. [ ]: non-standard residue; d: D form. pGlu = O=C1CC[C@@H](C(=O)O)N1

Target: Vitamin D3 receptor (Homo sapiens) (UniProt P11473)
Assay: qHTS assay to identify small molecule antagonists of the vitamin D receptor (VDR) signaling pathway (AID 743223)
Conditions: VDR-UAS-bla HEK293T, beta-lactamase FRET ratio, 16 h; series mostly up to 61 µM
Description: U.S. Tox21 Program National Center for Advancing Translational Sciences [NCATS] NIH Chemical Genomics Center [NCGC] U.S. Environmental Protection Agency [EPA] National Institutes of Environmental Health Sciences [NIEHS] National Toxicology Program [NTP] U.S. Food and Drug Administration [FDA] Tox21 Assay Overview: The vitamin D receptor (VDR), a member of nuclear hormone receptor superfamily, plays a critical role in calcium homeostasis and bone metabolism. It is also involved in cell differentiation and growth, and thrombogenicity.
Tox21 Assay Protocol Summary: VDR-bla cells were dispensed at 2,000 cells/5 uL of assay medium per well into black wall/clear-bottom 1536-well plates using a Multidrop Combi (Thermo Fisher Scientific, Waltham, MA) dispenser. After the assay plates were incubated at a 37C and 5% CO2 for 4 h, 23 nL of compounds dissolved in DMSO, positive controls or DMSO only was transferred to the assay plate by a Pintool station (Kalypsys, San Diego, CA), followed by addition of 1 uL of 1alpha, 25-Dihydroxy Vitamin D3 (3 nM, final concentration in the wells) using a Bioraptr Flying Reagent Dispenser (FRD) workstation (Beckman Coulter, Indianapolis, IN). The plates were incubated at 37C and 5% CO2 for 16 h, and then 1 uL of LiveBLAzerTM B/G FRET substrate was added using a Bioraptr FRD. The plates were incubated at room temperature for 2 h and fluorescence intensity was measured by an Envision plate reader (PerkinElmer, Shelton, CT).

Vitamin D3 receptor (Homo sapiens), sequence (P11473 whole entry, looked up): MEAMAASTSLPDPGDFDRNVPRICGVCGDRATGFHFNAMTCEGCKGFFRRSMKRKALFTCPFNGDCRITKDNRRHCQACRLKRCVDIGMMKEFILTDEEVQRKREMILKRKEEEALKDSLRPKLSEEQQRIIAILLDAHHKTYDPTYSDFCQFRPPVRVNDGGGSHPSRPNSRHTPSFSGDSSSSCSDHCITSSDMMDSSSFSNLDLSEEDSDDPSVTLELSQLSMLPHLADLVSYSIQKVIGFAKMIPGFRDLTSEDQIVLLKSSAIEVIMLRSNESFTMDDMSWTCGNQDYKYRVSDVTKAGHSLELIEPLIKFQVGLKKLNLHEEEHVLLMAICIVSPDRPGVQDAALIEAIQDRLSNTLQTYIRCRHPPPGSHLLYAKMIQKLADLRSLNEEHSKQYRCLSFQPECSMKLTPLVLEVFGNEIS

SMILES	outcome
CC(C#N)(CCC(=O)O)N=NC(C)(C#N)CCC(=O)O (stereo not given)	inactive
C=CC(C)(CCC=C(C)C)OC(=O)CC (stereo not given)	inactive
C[N+]1(C)CCCC(OC(=O)C(O)(c2ccccc2)c2ccccc2)C1 (stereo not given)	inactive
CC1=C(C/C=C(\C)CCC[C@H](C)CCC[C@H](C)CCCC(C)C)C(=O)c2ccccc2C1=O	inactive
CCNC(=O)[C@@H]1CCCN1C(=O)[C@H](CCCN=C(N)N)NC(=O)[C@H](CC(C)C)NC(=O)CNC(=O)[C@H](Cc1ccc(O)cc1)NC(=O)[C@H](CO)NC(=O)[C@H](Cc1c[nH]c2ccccc12)NC(=O)[C@H](Cc1cnc[nH]1)NC(=O)[C@@H]1CCC(=O)N1 ([pGlu]HWSYGLRP-NHEt)	inactive
[Ca+2]	inactive
CC(C)=CCC/C(C)=C/C#N	inactive
O=[N+]([O-])c1cncn1CCN1CCOCC1	inactive
NC(=O)N[C@@H](CCC(=O)O)C(=O)O	inactive
Clc1cc(Cl)c(Cl)nc1Cl	inactive
CCCCCC(=O)OCCc1ccccc1	inactive
CCCCCCCCCCCCCCCCCCO	inactive
O=S(=O)(O)c1cccc(S(=O)(=O)O)c1	inactive
CO[C@@]1(NC(=O)CSC[C@@H](N)C(=O)O)C(=O)N2C(C(=O)O)=C(CSc3nnnn3C)CS[C@@H]21	inactive
CC(=O)N1C[C@H](O)C[C@H]1C(=O)O	inactive
[O-][n+]1cccc(CO)c1	inactive
C[N+]1(C)[C@@H]2CC(OC(=O)[C@H](CO)c3ccccc3)C[C@H]1[C@@H]1O[C@@H]12 (stereo not given in full)	inactive
C[N+](C)(CCOc1ccccc1)Cc1cccs1	inactive
CCN(C=O)CC	inactive
Cc1ccc(-c2ccccc2C#N)cc1	inactive

SMILES	outcome
O=C(O)c1cc(C(=O)O)cc(C(=O)O)c1	inactive
CCCCOCCOC(=O)COc1cc(Cl)c(Cl)cc1Cl	inactive
C=CC(=O)OCCCl	inactive
CCCc1ncc(C[n+]2ccccc2C)c(N)n1	inactive
C=COCC1CCC(COC=C)CC1 (stereo not given)	inactive
CC(CC=O)CC(C)(C)C (stereo not given)	inactive
CC(=O)Nc1ccc(OCC(O)CNC(C)C)cc1 (stereo not given)	inactive
CC(COc1ccccc1)NN (stereo not given)	inactive
CC(=O)c1cnccn1	inactive
Cc1ccnc(NS(=O)(=O)c2ccc(N)cc2)n1	inactive
CCCn1cc[n+](C)c1C	inactive
CCOC(=O)c1ccccc1	inactive
O=Cc1cccc(Br)c1	inactive
Cc1nc2ccc(CN(C)c3ccc(C(=O)N[C@@H](CCC(=O)O)C(=O)O)s3)cc2c(=O)[nH]1	inactive
c1coc(CNc2ncnc3nc[nH]c23)c1	inactive
CN(C)C(=O)Oc1cccc([N+](C)(C)C)c1	inactive
COCCOCC(OC)OC	inactive
CC(C(=O)O)c1cccc(Oc2ccccc2)c1 (stereo not given)	inactive
Nc1ccccn1	inactive
CCC1C(=O)OCC1Cc1cncn1C (stereo not given)	inactive
